Assay results from PubChem BioAssay AID504819 (NMMLSC, 2011).
This is one part of the list. A number with no mark means an inactive call.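 How the source made its calls: active means compounds quenching the bead-bound labeled aptamer, with fluorescence dropping by more than 37 kMESF over the dose range; inactive means the rest.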

Test: aptamer fluorescence quenchers on streptavidin beads – biochemical, flow cytometry, cherry pick 2, artefact control for GRK2 aptamer inhibitor project, dose response (AID 504819)
Settings: FAM-RNA aptamer fluorescence quenching, active compounds read high

Row | Structure (SMILES) | change in fluorescence (kMESF span) [kMESF]
1 | O=C(CCS(=O)(=O)c1ccc(Br)cc1)NCCc1ccc(Cl)cc1 | 2.5
2 | COc1ccc(Cl)cc1NC(=O)CCS(=O)(=O)c1ccc(Br)cc1 | 1.4
